GLP1R cytotox = qHTS of GLP-1 Receptor Inverse Agonists: Cytotox Screen | HEK293 cAMP-luciferase reporter cells, luminescence, 24 h | hit rate 0.13% among 410,000 | Potency, µM (top dose mostly 38.3 µM), hits mostly inhibitors;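 note: loss of luciferase light is scored as toxicity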
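Cells in DMEM/10% Nu serum/1% pen-strep, 1536-well format. Pre-incubated 12 h, dosed with 23 nL compound, incubated a further 24 h. Luciferase detection, 12 min at room temp, luminescence.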
mIDH1 inhibitor = qHTS for Inhibitors of mutant isocitrate dehydrogenase 1 (IDH1): qHTS; Isocitrate dehydrogenase [NADP] cytoplasmic (Homo sapiens), O75874; IDH1-R132H enzyme, NADPH consumption, diaphorase/resazurin fluorescence; Potency, µM (top dose mostly 76.6 µM), actives largely listed as inhibitors; hit rate 0.093% among 390,000; note: nearly all actives have a fitted effect of over 65% in size
Target sequence (O75874 whole entry R132H, stated change not applied): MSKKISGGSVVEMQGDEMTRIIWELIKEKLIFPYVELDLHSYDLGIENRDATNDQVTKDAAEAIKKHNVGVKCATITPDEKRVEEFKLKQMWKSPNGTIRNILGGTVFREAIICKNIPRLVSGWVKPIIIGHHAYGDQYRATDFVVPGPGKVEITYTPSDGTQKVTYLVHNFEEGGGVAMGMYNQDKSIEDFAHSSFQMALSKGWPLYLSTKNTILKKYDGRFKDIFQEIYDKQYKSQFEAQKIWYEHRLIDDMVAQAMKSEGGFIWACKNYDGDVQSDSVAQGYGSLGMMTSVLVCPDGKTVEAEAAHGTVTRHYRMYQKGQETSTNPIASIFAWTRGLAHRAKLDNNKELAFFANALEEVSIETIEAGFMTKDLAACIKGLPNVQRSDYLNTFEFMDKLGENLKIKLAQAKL
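IDH1-R132H (0.5 ug/mL dispensed) in pH 7.5 Tris buffer was preincubated 30 min with compound, then given a substrate mix of 0.016 mM NADPH and 2 mM alpha-KG for 80 min at room temperature; remaining NADPH was read by diaphorase/resazurin fluorescence.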
LDHA inh = qHTS assay for inhibitors of human lactate dehydrogenase; L-lactate dehydrogenase A chain (Homo sapiens), P00338; purified LDHA, NADH/diaphorase-resazurin fluorescence; stronger effect = lower value; activity change, % (values are at about 110 or 230 µM); hit rate 0.15% among 480,000; AID 1347041, 2019; in the data active = activity change below about -30%; inconclusive = mostly about -25% to -30%
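LDH5 2 nM; NADH 0.06 mM, pyruvate 0.2 mM; 200 mM Tris pH 7.4, EDTA, Tween-20; 5 min RT. Detection: diaphorase 0.133 mg/mL + resazurin 37 µM, fluorescence ex540/em590 at 0 and 20 min; normalized to enzyme-free and DMSO wells.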
GLP1R ag = qHTS of GLP-1 Receptor Agonists | Potency, µM (highest dose often 45.6 µM), hits mostly activators | hit rate 0.007% among 380,000 | HEK293 GLP-1R CRE-luciferase, luminescence, 4-6 h; cells express a hypersensitive GLP-1R form | Glucagon-like peptide 1 receptor (Homo sapiens), P43220
PTHR1 agonist = qHTS for PTHR1 Agonists: Primary Screen | Potency, µM (top dose mostly 115 µM), most hits filed as activators | hit rate 0.075% among 410,000 | AID 743266, 2014 | HEK293 GP2 PTHR1 cells, GloSensor cAMP luminescence, 1 h; note: nearly all actives have a fitted effect of over 55% in size
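HEK-293-derived GP2 cells expressing PTHR1 and a GloSensor cAMP reporter, 3,000/well, plated overnight, given luciferin plus IBMX (each 0.5 mM as added) for 1 h at 37 °C, then compound for 1 h at 37 °C. Luminescence was read after 15 min at room temperature.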
GLP1R inv ag = qHTS of GLP-1 Receptor Inverse Agonists (Inhibition Mode) | hit rate 1.6% among 410,000 | Glucagon-like peptide 1 receptor (Homo sapiens), P43220 | HEK293 GLP-1R CRE-luciferase, luminescence, 24 h; GLP-1R form is constitutively active | Potency, µM (series often up to 38.3 µM), hits mostly inhibitors | AID 624417, 2012; note: nearly all actives have a fitted effect of over 55% in size
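qHTS in 1536-well format: reporter HEK293 cells expressing constitutive GLP-1R activity in DMEM + 10% Nu serum, 24 hr with compounds at 37 deg C, luminescence read after 12 min with detection reagent.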
Numbers stand for hits; i = inactive; ? = inconclusive; nt = not tested or not shown. The list is not random: actives were taken first. Their share in the collection is about 1.7%. Unless noted, calls come from the whole dose curve; as a rule, active = well fitted curve in the direction sought with a large enough effect; inconclusive = small, poorly fitted or top-dose-only effect, or another doubt; inactive = no such curve, though single readings can be large; an effect the other way counts as inactive or inconclusive.

SMILES	GLP1R cytotox	mIDH1 inhibitor	LDHA inh	GLP1R ag	PTHR1 agonist	GLP1R inv ag
Nc1ccc(C(=O)N/N=C/c2cn(Cc3cccc(F)c3)c3ccccc23)cc1	i	i	i	i	i	5µM
COc1ccc(C2CC(=O)N(c3sc4c(c3C#N)CCCC4)C3=C2C(=O)CC(C)(C)C3)cc1OC (stereo unspecified)	nt	nt	i	nt	nt	nt
O=C(CN1CCN(C(=O)c2cc(C3CC3)nc3ccccc23)CC1)NC1CC1	nt	nt	i	nt	nt	nt
C=CCc1cccc(/C=N/NC(=O)CCCNc2ccc(C)cc2)c1O	?	i	i	i	i	10µM
Cc1cc(C(C)(C)C)oc1C(=O)OCC(=O)NC1CCCCC1	i	i	i	i	i	?
CCC1CN(C(=O)NCc2cccc(OC)c2)c2cc(Cl)ccc2O1 (stereo unspecified)	i	i	i	i	i	11µM
O=C(O)CN1C(=O)/C(=C\c2cc(Br)ccc2OCc2ccc(F)cc2)SC1=S	?	i	-34	i	i	?
Cn1ncc(Br)c1C(=O)NC12CC3CC(CC(C3)C1)C2	i	i	i	i	i	10µM
c1ccc(C(c2ccccc2)c2noc(CN3CCN(C4CCCC4)CC3)n2)cc1	i	i	i	i	i	13µM
COc1ccc(C2C3=C(CCCC3=O)Nc3c(C#N)cnn32)cc1OC (stereo unspecified)	nt	nt	i	nt	nt	nt
Cc1ccc(NC(=O)COc2cccc(/C=C3\SC(=S)N(CCC(=O)O)C3=O)c2)cc1Cl	i	i	-36	i	i	i
Fc1ccc(CNCc2ccc(-c3ccccc3F)o2)cc1	nt	nt	i	nt	nt	nt
CC1(C)CC2CC(C)(CN2/C=C/C(=O)C(F)(F)F)C1 (stereo unspecified)	nt	nt	i	nt	nt	nt
CN(C(=O)c1ccc(-c2ccccc2)cc1)C1CCCCC1	i	i	i	i	i	10µM
COc1ccc(CC(=O)Nc2ccc3nc(Nc4cccc(Cl)c4)cc(C)c3c2)cc1OC	i	i	i	i	i	?
Cc1c(C(=O)N2CCCCCC2)c(S(=O)(=O)N2c3ccccc3CC2C)c(C)n1C (stereo unspecified)	nt	nt	i	nt	nt	nt
CCN(CC)S(=O)(=O)c1cc(C)c(C)c([N+](=O)[O-])c1	nt	nt	i	nt	nt	nt
Nc1nccnc1C(=O)NCCc1ccc(Cl)cc1	nt	nt	i	nt	nt	nt
CCOC(=O)N1CC=C2C(C#N)=C(N)C(C#N)(C#N)[C@H](c3ccsc3)[C@H]2C1	i	41µM	i	i	i	i
O=C(NC1CCCC1)c1ccc2ccccc2c1	nt	nt	i	nt	nt	nt
CCCCCNC(=O)Cc1cccs1	nt	nt	i	nt	nt	nt
COC(=O)c1scc(-c2ccc(C)cc2)c1S(=O)(=O)Nc1cc(C)ccc1OC	i	i	i	nt	i	?
Cc1nnc(N/N=C/c2ccc([N+](=O)[O-])cc2)n1N	i	i	i	i	i	i
Cc1ccc(NC(=O)COC(=O)CNC(=O)C2CCCCC2)cc1S(=O)(=O)N(C)C	i	i	i	i	i	i
Cc1cc(C)n(-c2ccc(C(=O)OCC(=O)NC3CCS(=O)(=O)C3)cc2)n1 (stereo unspecified)	nt	nt	-30	nt	nt	nt
SMILES	GLP1R cytotox	mIDH1 inhibitor	LDHA inh	GLP1R ag	PTHR1 agonist	GLP1R inv ag
CCCOc1ccc(NC(=O)CC2C(=O)N(CC)C(=S)N2Cc2cccs2)cc1 (stereo unspecified)	i	i	i	i	i	10µM
NC(=O)CCC(NC(=O)c1ccc(-c2ccc(F)cc2)o1)C(=O)O (stereo unspecified)	nt	nt	i	nt	nt	nt
Cc1ccc2[nH]c(=O)c3cc(C(=O)N(C)C4CCCCC4)sc3c2c1	i	i	i	i	i	i
Cc1cccc(C(=O)Oc2csc(=S)n2C(=O)c2cccc(C)c2)c1	i	i	-33	i	i	i
COC(=O)c1nn(-c2ccccc2)c(Cl)c1/C=N/OCc1ccc(C)cc1	i	i	i	i	i	12.6µM
CC(=NNC(N)=S)c1ccc2cc3c(cc2c1)OCO3	?	i	i	i	i	2.8µM
